Consider 57 molecules from PubChem BioAssay AID1117361 (Southern Research Institute, 2015).

The campaign covered roughly 3,600 compounds. About 900 (25%) were called active. A selection follows. Measured potencies and affinities stand elsewhere. A number with no mark means an inactive call. The rule behind the calls is not given here.

One may read the inhibition as the change of the read-out against control, counted positive when it falls.

The target of this assay is Protein Tat (Human immunodeficiency virus type 1 group M subtype B (isolate HXB2)) (UniProt P04608). Put plainly: HIV-1 Tat–TAR interaction blockers – biochemical, fluorescence polarization, FAM-labeled TAR RNA, counter-screen for Vif-APOBEC3G degradation inhibitor project, dose response (AID 1117361). The settings on record: Tat-TAR RNA binding; series mostly up to 100 µM; inhibition: at the top concentration. (In general: In fluorescence polarisation assays a small probe gives low polarisation when free and higher when bound to something large.)
Turning to `CCn1c(=O)cc(N2CCC3(CC2)OCCO3)[nH]c1=O`, the “inhibition” value was 16.2%.

With `Cn1cc(Cl)c(C(=O)Nc2nc3ccccc3s2)n1`, the molecule was called inactive.

Take `CCC(C)(c1nnnn1-c1c(C)cccc1C)N(N=O)c1ccccc1Cl` (configuration not stated): the call was inactive.

In the case of `CSCCC(NS(=O)(=O)c1ccc2c(c1)oc(=O)n2C)C(=O)NC1CCCc2ccccc21` (configuration not stated), the “inhibition” value was 5.41%.

Regarding `COc1ccc(S(N)(=O)=O)cc1C(=O)OCC(=O)NC(C)(C#N)C1CC1` (configuration not stated), the “inhibition” value is 7.42%.

`O=c1cc(O)nc(SCc2ccccc2Cl)[nH]1`: the “inhibition” value was 10.8%.

Consider `CSc1nc(N)c(C#N)c(-c2ccccc2Cl)c1C#N`, for which the “inhibition” value was 3.38%.

For `COc1ccc(C2(O)CCN(Cc3nnnn3Cc3ccc(F)cc3)CC2)cc1`, the outcome was inactive.

For the molecule `CC(C)(C)NCCCCOc1ccc(F)cc1`, the “inhibition” value is 3.01%.

For the molecule `CCOc1ccc(NC(=O)c2ccccc2NS(C)(=O)=O)cc1`, the molecule was classed as inactive.

In the case of `Cc1c(O)nc(SCC(=O)Nc2ccc3c4c(cccc24)CC3)n(-c2ccc(F)cc2)c1=O`, the “inhibition” value is 3.3%.

For the molecule `CCOc1ccc(NC(=O)Cn2cncc2-c2ccc([N+](=O)[O-])cc2)cc1`, the “inhibition” value was 6.82%.

For `Cc1cc(C)nc(N2N=C(C(C)(C)C)CC2=O)n1`, the “inhibition” value was 1.36%.

Consider `COCCn1nnnc1C(c1cc2ccc(C)cc2[nH]c1=O)N(Cc1ccco1)Cc1cccs1` (configuration not stated), for which the “inhibition” value was 29.3%.

In the case of `COc1cc2cc(C(c3nnnn3C3CCCC3)N(C)C3CCCCC3)c(=O)[nH]c2cc1OC` (configuration not stated), the call was inactive.

Take `CCCN(CC(=O)Nc1ccccc1OC)C(=O)CSc1ccc(Br)cc1C`: the “inhibition” value was 14%.

Take `CCN(CC)S(=O)(=O)c1ccc(NC(=O)CSc2nnc(-c3cccc(OC)c3)n2C)cc1`: the “inhibition” value is 2.73%.

In the case of `CC(=O)Nc1c(O)nc(SCC(=O)Nc2ccc(C(C)=O)cc2)[nH]c1=O`, the “inhibition” value is 14.3%.

Take `COc1cccc(NC(=O)CSc2nnnn2C(C)C)c1`: the “inhibition” value was 3.38%.

Regarding `COc1ccc(NC(=O)CSc2nc(C)cc(C)n2)cc1`, the “inhibition” value is 6.76%.

Take `COc1ccc(NC(=O)CSc2nnc(C)n2Cc2ccccc2)cc1`: the molecule was classed as inactive.

For the molecule `CSc1nc(C)cc(SCC(=O)Nc2ccccc2)n1`, the “inhibition” value is 6.08%.

As for `Cc1ccc[n+](CC(=O)c2cc3ccccc3oc2=O)c1`, the “inhibition” value is 10.8%.

With `CCCc1nc(SCc2cccnc2)c2c(=O)n(C)c(=O)n(C)c2n1`, the “inhibition” value was 3.38%.

Regarding `O=C(NCc1ccc2c(c1)OCO2)C1CCCN1C(=O)Nc1ccccc1` (configuration not stated), the “inhibition” value was 2.7%.

For `CCn1c(=O)oc2cc(NC(=O)CCl)ccc21`, the molecule was called inactive.

On to `COC(=O)Cn1ncn2c(cc3oc(C)cc32)c1=O`, for which the “inhibition” value was 22.3%.

As to `O=C(Cn1c(/C=C/c2ccccc2)nc2ccccc21)Nc1ccc(F)cc1`, the “inhibition” value is 8.19%.

As to `CC(C)OCCCNC(=O)c1cccs1`, the call was inactive.

On to `O=C(Nc1ccc2nc(-c3ccccc3)[nH]c2c1)c1cccs1`, for which the “inhibition” value was 1.35%.

In the case of `CCCCN(CCCC)S(=O)(=O)c1ccc(NC(=O)Cc2cccs2)cc1`, the “inhibition” value is 10.2%.

As to `Cc1ccnc(NS(=O)(=O)c2ccc(NC(=O)Cc3cccs3)cc2)n1`, the molecule was called inactive.

Consider `CN(Cc1cn(C)nc1-c1cccc(Cl)c1)Cc1nccn1C`, for which the call was inactive.

Turning to `N#Cc1nc(Cc2ccccc2)oc1NCCCn1ccnc1`, the “inhibition” value is 6.76%.

On to `O=C(COc1ccc(F)cc1)Nc1ccc(-n2cnnn2)cc1`, for which the “inhibition” value was 3.38%.

As to `O=C(Nc1ccc2c(c1)OCCO2)N1CCN(c2ccccc2)CC1`, the “inhibition” value is 10.1%.

On to `CCOC(=O)C1CCCN(CCC(=O)Nc2ccc3c(c2)CCC3)C1` (configuration not stated), for which the “inhibition” value is 1.36%.

`Cn1c(CN2CCCC2)nc2cc(NC(=O)Nc3ccccc3)ccc21`: the result was inactive.

For the molecule `CCOC(=O)C1CCN(C(=O)C2CCN(c3nc4ccc(OC)cc4s3)CC2)CC1`, the “inhibition” value is 4.77%.

As to `C/C(=C/C(=O)NCc1ccccc1)C(=O)O`, the “inhibition” value is 8.78%.

Consider `CN(C)c1ccc(N/C=C/C(=O)c2ccco2)cc1`, for which the “inhibition” value is 1.36%.

In the case of `O=C(Nc1ccccc1C(F)(F)F)c1cc(-c2ccc(O)cc2)on1`, the result was inactive.

Regarding `O=C(CN(C(=O)CCNC(=O)c1ccco1)c1ccccc1)NC1CCCC1`, the “inhibition” value is 4.77%.

For `COc1ccc(/C=C/C2=NC(=C\N(C)C)/C(=O)O2)cc1`, the “inhibition” value is 9.46%.

In the case of `Nc1nnc(CC2=CCCCC2)s1`, the “inhibition” value was 3.38%.

For the molecule `CCOc1ccc(/C=C2\NC(=S)NC2=O)cc1`, the molecule was classed as inactive.

With `O=C(Cn1[nH]c(=O)c2ccccc2c1=O)OCC(=O)N(Cc1ccccc1)Cc1ccccc1`, the molecule was called inactive.

For the molecule `CC(C)Cc1ccc(C(C)C(=N)N)cc1` (configuration not stated), the “inhibition” value is 4.95%.

For `CC(C)N(C(=O)CO/N=C/c1cccc([N+](=O)[O-])c1)C(C)C`, the molecule was called inactive.

In the case of `C=CCOc1ccc2c(c1)C(=NO)c1cc(OCC=C)ccc1-2`, the “inhibition” value is 5.68%.

On to `O=C(Nc1c2c(nn1-c1ccc(F)cc1)CS(=O)C2)C12CC3CC(CC(C3)C1)C2` (configuration not stated), for which the “inhibition” value is 0.68%.

For the molecule `CC(C)NC(=O)C1CCCN(S(=O)(=O)c2cccs2)C1` (configuration not stated), the “inhibition” value was 0.68%.

For `Cc1ccc2oc(=O)c3cnn(CC(=O)NC4CCCCC4C)c3c2c1` (configuration not stated), the “inhibition” value is 6.08%.

As to `O=C(c1cnn2cccnc12)N1CCN(Cc2ccc3c(c2)OCO3)CC1`, the “inhibition” value is 2.73%.

On to `CC(=O)Nc1ccc(S(=O)(=O)N2CCN(CCCOc3ccccc3Cl)CC2)cc1`, for which the “inhibition” value was 4.09%.

With `O=C(COc1ccccc1Cl)NCCc1ccc2c(c1)OCCO2`, the “inhibition” value is 2.73%.

As to `CCCCn1c(C(C)NC(=O)CC)nc2ccccc21` (configuration not stated), the molecule was called inactive.
